Measurements published in PubChem BioAssay AID651598 (Sanford-Burnham Center for Chemical Genomics, 2012).
Values joined by “and” are separate entries in the source; they are usually repeats but may differ in a detail not shown here. Identical values can stand only once.

Target: C-X-C chemokine receptor type 6 (Homo sapiens) (UniProt O00574)
Test: APJ beta-arrestin recruitment blockade alongside CXCR6 – cell-based, DiscoveRx, panel, CHO-K1, counter-screen for CXCR6 antagonist project, SAR follow-up (AID 651598)
Details: CHO-K1 PathHunter beta-arrestin luminescence, antagonist mode; run 1, at 80 µM (top of the series)

C-X-C chemokine receptor type 6 (Homo sapiens), sequence (O00574 whole entry, looked up): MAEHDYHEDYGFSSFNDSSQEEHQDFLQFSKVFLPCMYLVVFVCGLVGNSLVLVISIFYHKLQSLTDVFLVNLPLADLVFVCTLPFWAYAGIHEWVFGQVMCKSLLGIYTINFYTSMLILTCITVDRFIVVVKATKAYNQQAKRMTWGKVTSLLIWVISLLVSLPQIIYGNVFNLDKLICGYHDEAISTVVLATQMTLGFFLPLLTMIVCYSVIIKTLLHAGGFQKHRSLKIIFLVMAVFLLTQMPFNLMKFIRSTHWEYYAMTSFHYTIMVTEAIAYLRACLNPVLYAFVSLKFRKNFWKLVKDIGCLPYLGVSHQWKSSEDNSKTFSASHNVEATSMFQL

SMILES | inhibition
COc1cc(C(=O)NC2CC3CCC(C2)N3CC(=O)Nc2ccccc2)cc(OC)c1OC (stereo not drawn) | 59.5% and 13.9%
COc1cc(C(=O)NC2CC3CCCC(C2)N3CC(=O)Nc2ccccc2)cc(OC)c1OC (stereo not drawn) | 89.3% and 49.6% and 26.4%
COc1cc(C(=O)NC2CCN(CC(=O)Nc3ccccc3)CC2)cc(OC)c1OC | 4.26%
